# Measurements from the supplement of paper PMC13380429.
# Test system: Vero E6 infected with SARS-CoV-2
# Assay: morphology score (similarity to uninfected cells); higher = more like uninfected cells
# Conditions: 24 h
row,SMILES,morphology score
1,CC(=O)Oc1ccc(C(c2ccc(OC(C)=O)cc2)c2ccccn2)cc1 [bisacodyl] (10 µM),0.261
2,CC[N+](CC)(CC)CCOc1cccc(OCC[N+](CC)(CC)CC)c1OCC[N+](CC)(CC)CC [gallamine-triethiodide] (10 µM),-0.128
3,C/C(=C\CNc1ncnc2[nH]cnc12)CO [zeatin] (10 µM),-0.0215
4,C[N+]1(C)CCC(=C(c2ccccc2)c2ccccc2)CC1 [diphemanil] (10 µM),-0.00596
5,CN[C@@H](C)C(=O)N[C@H](C(=O)N1CCC[C@H]1C(=O)N[C@H]1c2ccccc2C[C@H]1OCC#CC#CCO[C@@H]1Cc2ccccc2[C@@H]1NC(=O)[C@@H]1CCCN1C(=O)[C@@H](NC(=O)[C@H](C)NC)C1CCCCC1)C1CCCCC1 (10 µM),-0.161
6,O=P1(NCCCl)OCCCN1CCCl (configuration not stated) [ifosfamide] (10 µM),0.188
7,CC(C)C[C@@H](C=O)NC(=O)[C@H](CC(C)C)NC(=O)[C@H](CC(C)C)NC(=O)OCc1ccccc1 (10 µM),0.514
8,CNC(=O)c1cc(COc2nnc(Nc3ccc(Cl)cc3)c3ccoc23)ccn1 [telatinib] (10 µM),0.0611
9,O=C(Nc1cccc(Cl)c1)Nc1ncc(CCNc2ncnc3ccsc23)s1 (10 µM),0.393
10,CCCOc1ccc(Br)cc1-c1cc(-c2ccc(Cl)cc2)[nH]c1-c1ccncc1 (10 µM),0.113
11,Clc1ccc(CCCOCCCN2CCCCC2)cc1 [pitolisant] (10 µM),0.243
12,O=C(O)CCC(=O)Nc1ccc(S(=O)(=O)Nc2nccs2)cc1 [succinylsulfathiazole] (10 µM),0.0689
13,CC1(C)OC[C@H](NC(=O)Nc2ccc(Br)cc2Br)[C@H](c2ccccc2)O1 (10 µM),-0.142
14,CC[C@]12C=CCN3CC[C@@]4(c5cc([C@@]6(C(=O)OC)C[C@@H]7C[C@@H](C(C)(F)F)CN(Cc8c6[nH]c6ccccc86)C7)c(OC)cc5N(C)[C@H]4[C@@](O)(C(=O)OC)[C@@H]1OC(C)=O)[C@@H]32 [Vinflunine Ditartrate] (10 µM),-0.12
15,CC1(C)CN(C(=O)c2ccc(-c3cccc4nc(NC(=O)C5CC5)nn34)cc2)C1 [solcitinib] (10 µM),0.0939
16,COc1cc2c(Nc3ccc(Cl)c(Cl)c3F)ncnc2cc1OC[C@@H]1C[C@@H]2CN(C)C[C@@H]2C1 (10 µM),-0.291

row,SMILES,morphology score
1,NCc1c[nH]c(=S)n1[C@H]1CCc2c(F)cc(F)cc2C1 [nepicastat] (10 µM),-0.046
2,CNC(=O)c1c(C)oc2cc(Oc3ncnc4cc(OC)c(OC)cc34)ccc12 [fruquintinib] (10 µM),0.0139
3,COCCOC(=O)C1=C(C)NC(C)=C(C(=O)OC(C)C)C1c1cccc([N+](=O)[O-])c1 (configuration not stated) [nimodipine] (10 µM),0.14
4,NC(=O)NCCC[C@H](N)C(=O)O [L-citrulline] (10 µM),0.035
5,CCOc1cc(N)c(Cl)cc1C(=O)NCC1CN(Cc2ccc(F)cc2)CCO1 (configuration not stated) [mosapride] (10 µM),0.33
6,O=C(O)c1ccc2nc(-c3cc(Cl)cc(Cl)c3)oc2c1 [tafamidis-meglumine] (10 µM),0.242
7,CCCCCCCCCCC(CO)CCCCCCCC (configuration not stated) [2-octyldodecan-1-ol] (10 µM),0.0425
8,CC(C)C[C@H](NC(=O)CNC(=O)c1cc(Cl)ccc1Cl)B1OC(=O)C(CC(=O)O)(CC(=O)O)O1 [ixazomib-citrate] (0.833333 µM),0.101
9,C[C@H]1NC(=O)NC1=O [5-methylhydantoin-(D)] (10 µM),0.121
10,Cc1cccc(Nc2nc(-c3ccncc3)cs2)c1 (0.833333 µM),0.455
11,Nc1ccc(O)c(C(=O)O)c1 [mesalazine] (10 µM),0.0799
12,Cc1cc(C)c(NC(=O)N(Cc2ccc3c(c2)Cc2ccccc2-3)C2CCCCCC2)c(C)c1 (10 µM),-0.179
13,Cc1c(-c2ccc(O)cc2)n(Cc2ccc(OCCN3CCCCCC3)cc2)c2ccc(O)cc12 [bazedoxifene] (0.833333 µM),0.201
14,OC(CCN1CCCCC1)(c1ccccc1)C1CCCCC1 (configuration not stated) [trihexyphenidyl] (10 µM),0.167
15,Cc1ccc(S(=O)(=O)NC2c3ccccc3Oc3ccccc32)cc1 (10 µM),0.173
16,Cc1cc(-c2ncc(CC(=O)Nc3ccc(-c4cnccn4)cn3)cc2C)ccn1 (10 µM),-0.0828
